The record followed here is PubChem BioAssay AID2763 (National Center for Advancing Translational Sciences (NCATS), 2010).

Results filed as inconclusive are left out. Activity calls are given as the source filed them. Calls follow the shape of the dose curve; as a rule, active = well fitted inhibition curve with a large enough effect; inconclusive = small, poorly fitted or top-dose-only effect, or effect the other way; inactive = no such curve, though single readings can be large or run the other way.
Potency is read from the fitted curve at half-maximal effect.

The nature of the experiment: Concentration response confirmation VP16 counterscreen for inhibitors of ROR gamma transcriptional activity. Also: nearly all actives have a fitted effect of over 70% in size. To be noted: Drosophila S2 Gal4-VP16 UAS-luciferase, luminescence, 20 h; series mostly up to 46.1 µM. In short, it runs like this: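 Luciferase counterscreen: UAS-driven Photinus reporter in S2 cells expressing copper-inducible Gal4-VP16 fusion, 600 cells/well. Induced with copper sulfate (700 uM final) 1 hr after compound, incubated 20 hr at ambient temperature before luminescence detection.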
On the technique in general: Counterscreens check selectivity or assay interference.
Consider `COc1cc(OC)c(C2=NOC(C(=O)NCc3cccnc3)C2)cc1Cl` (stereo not given), for which the Potency result is “inactive”.
With `Oc1ccccc1-c1cc(-c2ccc3c(c2)OCCO3)n[nH]1` the figure was 19.9 µM (active); with `O=c1oc2c3c(nn2c2ccccc12)CCCC3`, “inactive”; with `Oc1ccc(COCc2ccccc2)c2cccnc12`, 2.5 µM (active).
Turning to `Cn1nccc1C(=O)NC1CCCc2c1cnn2-c1ccc(F)cc1F` (stereo not given), the Potency is 1.58 µM (active).
As for `CN1CCN(C(=O)CCN2C(=O)/C(=C\c3ccccc3F)SC2=S)CC1`, the entry is “inactive”; as for `CNc1cc(C(F)(F)F)nc(-c2ccccn2)n1`, 8.88 µM (active).
`CCC(C)[C@H](NC(=O)NCc1ccco1)C(=O)O` (stereo not given in full): the Potency result is “inactive”.
Consider `COC1CCN(C(=O)c2cc(COc3ccc(-n4cncn4)cc3)on2)CC1`, for which the Potency entry was “inactive”.
With `CCCCn1c(CN2CCN(c3ccccc3)CC2)nc2c1c(=O)n(C)c(=O)n2C` the figure was 8.88 µM (active); with `O=C(CSCCO)Nc1ccc(C2CCCCC2)cc1`, 9.96 µM (active).
With `COc1cc(C(=O)NC2CC(C)(C)Cc3c2cnn3-c2ccccc2)cc(OC)c1OC` (stereo not given) the entry was “inactive”.
As for `O=C(NC(=S)Nc1nc(-c2ccc(Br)cc2)cs1)c1cccnc1`, the entry is “inactive”; as for `CCOC(=O)Cn1c(CN2CCc3ccccc3C2)nc2c1c(=O)n(C)c(=O)n2C`, 3.15 µM (active).
As for `COc1ccc2nc(N3C(=O)CNC3=S)sc2c1`, the Potency was 8.88 µM (active).
Turning to `O=C(COc1ccccc1)NNc1nc2c(F)cccc2s1`, the Potency result is “inactive”.
Turning to `CCOC(=O)c1ccc2nc(Nc3nc4ccc(F)cc4s3)sc2c1`, the Potency is 25 µM (active).
In the case of `COc1ccc(C(=O)Nc2cc(-c3ccc(C)cc3)no2)cc1`, the Potency entry is “inactive”.
Consider `CCCCCCn1ccc(=N)cc1`, for which the Potency is 11.2 µM (active).
Consider `COc1ccccc1CNC(=O)[C@@H](NC(=O)C1CCN(C(=O)[C@@H]2CCCN2C(=O)OC(C)(C)C)CC1)C(C)C`, for which the Potency result is “inactive”.
Consider `Cc1sc2ncnc(Sc3nnc4sc5ccccc5n34)c2c1C`, for which the Potency entry is “inactive”.
In the case of `O=C(O)c1ccc(/C=N/n2cc(-c3ccccc3)[nH]c2=S)cc1`, the Potency result was “inactive”.
As for `CCOC(=O)C(C(=O)OCC)C(C(=O)OCC)N1CCOCC1` (stereo not given), the Potency was 3.53 µM (active).
As for `CC(C)(C)S(=O)(=O)c1cnc2c(-c3ccc(Cl)cc3)cnn2c1N`, the figure is 6.28 µM (active).
As to `CCN(CC(=O)Nc1ccc2c(c1)CCC2)Cc1nc2ccccc2c(=O)[nH]1`, the Potency is 15.8 µM (active).
For the molecule `COc1ccc(CNC(=O)COC(=O)C2CC3C=CC2C3)cc1` (stereo not given), the Potency result was “inactive”.
On to `CC(C)(C)c1cc(C(=O)N2CCc3ccccc32)ccn1`, for which the Potency result is “inactive”.
With `O=[N+]([O-])c1cc2c(cc1/C=N/Nc1nc(Nc3ccccc3)nc(N3CCCCC3)n1)OCO2` the entry was “inactive”; with `O=C1CC(c2ccc(F)cc2)CC(O)=C1C1NCCc2ccccc21` (stereo not given), “inactive”.
As for `COc1ccc(Cl)c(Cn2c(NCc3ccco3)nc3c2c(=O)n(C)c(=O)n3C)c1`, the figure is 1.99 µM (active).
For the molecule `Cc1ccc2nc(-c3ccc(NC(=O)COC(=O)c4ccc(=O)[nH]c4)cc3)sc2c1`, the Potency was 12.5 µM (active).
On to `O=C(CSc1ccccc1C(=O)N1CCCCC1)NCC1CCCCC1`, for which the Potency result was “inactive”.
With `N=C1S/C(=C\c2ccco2)C(=O)N1c1nccs1` the figure was 0.396 µM (active); with `Cc1oc(-c2ccccc2Cl)nc1CSCC(=O)O`, 7.91 µM (active); with `COc1ccc(C(=O)Nc2nc3cc4c(cc3s2)OCCO4)c(OC)c1`, 0.223 µM (active).
